High-throughput results deposited in PubChem BioAssay by National Center for Advancing Translational Sciences (NCATS).
SNCA expr inh – SNCA gene expression inhibition; actives 0.17% (n = 140,000); Potency, µM (highest dose often 57.2 µM), usual class: inhibitors; AID 1671194; HEK-293 SNCA-luciferase knock-in, luminescence, 24 h; note: nearly all actives have a fitted effect of over 45% in size
HEK293 viab – reduces viability of HEK-293 SNCA reporter cells | AID 1671193 | actives 0.12% (n = 150,000) | Potency, µM (series often up to 57.1 µM), actives largely listed as cytotoxic | HEK-293-SNCA-luc viability, GF-AFC fluorescence, 24 h; note: nearly all actives have a fitted effect of over 30% in size
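HEK-293-SNCA-luc cells (1500/well) plated 24 h, then exposed 24 h to a dilution series; GF-AFC added 30 min at 37C, fluorescence 405/540 nm; normalised to medium-only and DMSO wells, Hill fit.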
KDM5B inh – blocks human KDM5B histone demethylase activity | KDM5B demethylase, FDH-coupled NADH fluorescence (FDH is formaldehyde dehydrogenase) | Potency, µM (highest dose often 57.7 µM), actives largely listed as inhibitors | actives 2.6% (n = 220,000) | AID 1347165; note: nearly all actives have a fitted effect of over 70% in size
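Coupled FDH/NAD⁺ fluorescence readout. KDM5BΔAP 200 nM final; compound titration, 10 min RT preincubation; substrate mix 12.5 µM H3K4me3, 25 µM 2-OG, 50 µM Fe(II), 100 µM ascorbate, 0.25 mM NAD⁺, 0.25 U/mL FDH; ΔRFU over 30 min.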
IP6K1 inhibitor – inhibitors of human IP6K1. IP6K1 kinase, ADP-Glo luminescence, 2 h; stronger effect = lower value. activity change, % (series mostly up to about 58 µM). actives 0.81% (n = 140,000). AID 1645851; in the data active = activity change below about -25%
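ADP-Glo luminescence measures ADP made by human IP6K1 during a 2 h RT reaction with ATP/IP6 (mix at 1.3 mM/130 uM); top library doses 57.5 and 19.1 uM final.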
Large screens that a line does not name were inactive; ! = not confirmed by another sample. Hits are enriched below; roughly 3% of the tested compounds scored in any of these assays. Unless noted, calls come from the whole dose curve; as a rule, active = well fitted curve in the direction sought with a large enough effect; inconclusive = small, poorly fitted or top-dose-only effect, or another doubt; inactive = no such curve, though single readings can be large; an effect the other way counts as inactive or inconclusive.

COC(=O)CNC(=O)c1nc(-c2ccccc2OC)c2cnccn12	KDM5B inh 100µM
O=C([C@@H]1C[C@H](Oc2ccccc2)CN1C(=O)c1cc2ccccc2[nH]1)N1CCOCC1	KDM5B inh inconclusive
CCC(O)c1cc2n(n1)CCN(C(=O)c1nc(N)nc3c1CCCC3)C2 (stereo not drawn)	KDM5B inh 28.2µM
CCCc1noc(-c2ccn3c(CNC(=O)c4ccc(C)c(F)c4)nnc3c2)n1	KDM5B inh 28.2µM
Cn1nc(C(=O)NCC(=O)N2CCCCCNC(=O)CC2c2ccccc2)c2ccccc21 (stereo not drawn)	KDM5B inh 28µM
CC1(C(=O)N2CCN(c3ccccn3)CC2)CCCCC(=O)N1 (stereo not drawn)	KDM5B inh 18µM
CN(C)C(=O)c1ccc2c(c1)N(C)C(CC(=O)NC(C)(CO)CO)CO2 (stereo not drawn)	none
OCCOCCn1cnc(-c2ccccc2)c1-c1ccc(-n2cccn2)cc1	HEK293 viab inconclusive, KDM5B inh 32µM
COc1ccc(-c2cnc3[nH]cc(CC(=O)Nc4cccc(F)c4)c3c2)cc1	HEK293 viab inconclusive, KDM5B inh inconclusive
CC1CCCC(NC(=O)CCC2CCCO2)C1 (stereo not drawn)	none (no result: SNCA expr inh, HEK293 viab, IP6K1 inhibitor)
O=C(NCc1nnc2c(-c3nc(C4CC4)no3)cccn12)c1cc(F)ccc1F	KDM5B inh 28.2µM
Cc1cc(C)c2c(CC(=O)Nc3ccc(S(=O)(=O)N4CCCCC4)cc3)coc2c1	SNCA expr inh 22.4µM
COc1ncccc1-c1cnc2[nH]cc(CC(=O)Nc3cccnc3)c2c1	HEK293 viab inconclusive, KDM5B inh inconclusive
CC(C)c1noc(-c2cccn3c(CNC(=O)c4c(F)cccc4F)nnc23)n1	KDM5B inh 28.2µM
O=C(c1cncc(Br)c1)N1CCCC(Cc2nc(C3CCOCC3)no2)C1 (stereo not drawn)	KDM5B inh 31.6µM
CCCc1noc(-c2ccn3c(CNC(=O)c4c(F)cccc4F)nnc3c2)n1	KDM5B inh 28µM
CC(=O)N1CCCC(c2nnc3n2CCNC3)C1 (stereo not drawn)	KDM5B inh 79µM
O=C(O)CCC(=O)N[C@H]1CCN2C(=O)c3cc(-c4ccccc4)ccc3NC(=O)[C@H]12	none
NC1CCc2nn(CC(=O)NCc3ccc4c(c3)OCO4)c(=O)n2CC1 (stereo not drawn)	KDM5B inh 10µM
Cc1noc(-c2ccn3c(CNC(=O)c4cccnc4)nnc3c2)n1	SNCA expr inh inconclusive
CCOC(=O)c1cc2n(n1)CC(C)(C(=O)NCCC(C)C)N(c1cc(Cl)ccc1OC)C2=O (stereo not drawn)	none (no result: SNCA expr inh, HEK293 viab, IP6K1 inhibitor)
Cc1noc(C)c1-c1cc2c(cc(C)n2CCN(C)C)c(-c2ccc(CO)cc2)n1	KDM5B inh 25µM
Cc1ccc(-c2ccc3nnc(CNC(=O)COc4ccc(F)cc4)n3n2)cc1C	KDM5B inh inconclusive
COC(=O)[C@@H]1Cc2ncn(Cc3ccc(Cl)cc3)c2CN1CCCc1ccccc1	SNCA expr inh inconclusive, HEK293 viab inconclusive, KDM5B inh 35.5µM
O=C(O)C1Oc2ccccc2O1	none (no result: SNCA expr inh, HEK293 viab, IP6K1 inhibitor)
CC1(CCCCc2ccccc2)COc2ccc(C(=O)NC3CCOCC3)cc2N1 (stereo not drawn)	SNCA expr inh inconclusive, KDM5B inh 35.5µM
N=c1nnc(-c2ccc(Cl)cc2)cn1O	none (no result: SNCA expr inh, HEK293 viab, IP6K1 inhibitor)
Fc1ccc(-c2ccnc3nc(C4CCCO4)nn23)cc1 (stereo not drawn)	KDM5B inh inconclusive
O=C1C(c2ccccc2)=S=C2c3ccccc3-c3ccccc3N12	none (no result: SNCA expr inh, HEK293 viab, IP6K1 inhibitor)
CCNc1cc(N2CCC(CCC(=O)Nc3cccc(OC)c3)CC2)ncn1	SNCA expr inh 7.9µM
CN(C)CCNC(=O)Cc1c[nH]c2ncc(-c3ccccc3)cc12	KDM5B inh 35µM
CCONC(=O)c1ccc(OC)cc1O	none (no result: SNCA expr inh, HEK293 viab, IP6K1 inhibitor)
COc1ccc(-c2nc3cnccn3c2NCCC(=O)Nc2ccc(C)cc2C)cc1	HEK293 viab inconclusive, KDM5B inh 25µM
Brc1ccc2[nH]c3c(c2c1)CCCCC3	none (no result: SNCA expr inh, HEK293 viab, IP6K1 inhibitor)
COCCCNc1nc2c(S(=O)(=O)c3ccc(C)c(C)c3)nnn2c2ccccc12	KDM5B inh 79µM
CC1=C[C@@H](CNC(=O)c2ccccc2)[C@H](C(C)C)C[C@H]1Cc1nc2ccccc2n1C	SNCA expr inh inconclusive, HEK293 viab 11.2µM
Cc1nn(-c2ccccc2)c2c1C(C1CC1)N(C1CN(C(=O)C3CCCC3)C1)C2=O (stereo not drawn)	none (no result: SNCA expr inh, HEK293 viab, KDM5B inh)
Cc1ccc(-n2ncnc2-c2cc3c(n(-c4ccccc4)c2=O)CC(C)(C)CC3=O)cc1	none (no result: SNCA expr inh, HEK293 viab, IP6K1 inhibitor)
CC(C)C[C@H](NC(=O)[C@H](CCc1ccccc1)NC(=O)CN1CCOCC1)C(=O)N[C@@H](Cc1ccccc1)C(=O)N[C@@H](CC(C)C)C(=O)[C@@]1(C)CO1	SNCA expr inh 0.121µM!, HEK293 viab inconclusive (no result: KDM5B inh)
COc1ccc(CNC(=O)c2cn3ccnc(-c4ccccc4)c3n2)cc1OC	none
CCOC(=O)c1ccc(N2C(=O)c3n[nH]c(-c4cccs4)c3C2c2cccc(OC)c2)cc1 (stereo not drawn)	SNCA expr inh 17.8µM, KDM5B inh inconclusive
COc1ccc2[nH]c(C(=O)NCC(=O)N3CCCCCNC(=O)CC3c3ccccc3)cc2c1 (stereo not drawn)	KDM5B inh 28µM
COc1cc(C(=O)NC2CCN(C)CC2)ccc1Nc1ncc2c(n1)N(C1CCCC1)CCC(=O)N2C(C)C	none (no result: KDM5B inh, IP6K1 inhibitor)
CC12C3C=CC(C3)C1([Si](C)(C)C)C2C(=O)O (stereo not drawn)	none (no result: SNCA expr inh, HEK293 viab, IP6K1 inhibitor)
COC(=O)c1cc(CNC(=O)C2Cc3ccccc3S2)ccc1OC (stereo not drawn)	none (no result: SNCA expr inh, HEK293 viab, IP6K1 inhibitor)
NCc1cccc(-c2cc(C(F)(F)F)ccc2Cl)c1	KDM5B inh 89µM
O=C(c1ccccc1)N1CCCC2(C1)Nc1cccnc1NC2=NC1CCCC1 (stereo not drawn)	KDM5B inh 28.2µM
O=C(C1CCCN(Cc2cccc3ccccc23)C1)N1CCCCC1 (stereo not drawn)	none (no result: SNCA expr inh, HEK293 viab, IP6K1 inhibitor)
Cc1nn2c(c1-c1ccccc1C(C)C)N(Cc1ccc(C(=O)O)cc1)CCC2	none
CC(=O)N1CCN(c2cc(-c3noc([C@@H]4CCCN4Cc4ccc(C(F)(F)F)cc4)n3)ccn2)CC1	SNCA expr inh inconclusive, KDM5B inh 28µM
CCN(CC)c1ccc(CNC(=O)c2cc3c(s2)CN(C(C)C)C3)cc1	SNCA expr inh inconclusive, KDM5B inh inconclusive
Cc1nn2c(=O)cc(COC(=O)c3ccc(C(C)(C)C)cc3)nc2s1	none
COc1cc(F)ccc1-c1ccnc2nc(CCc3ccccc3)nn12	KDM5B inh 25.1µM
O=C1CCN(Cc2ccncc2)CCCC(C(=O)N2CCN(c3ccccn3)CC2)CCN1 (stereo not drawn)	KDM5B inh inconclusive
COc1ccc(S(=O)(=O)Nc2nc3ccccc3nc2Nc2ccc(Br)c(C)c2)cc1	none (no result: SNCA expr inh, HEK293 viab, IP6K1 inhibitor)
CCc1nn(-c2ccccc2)c2c1CN(C(=O)NC)C(c1ccccc1)c1cccn1-2 (stereo not drawn)	none (no result: SNCA expr inh, HEK293 viab, IP6K1 inhibitor)
CC1CCc2noc(NC(=O)COc3ccc(C(C)C)cc3)c2C1 (stereo not drawn)	none (no result: SNCA expr inh, HEK293 viab, IP6K1 inhibitor)
CCc1nnc(NC(=O)c2cccc3ncccc23)s1	none (no result: SNCA expr inh, HEK293 viab, IP6K1 inhibitor)
COCCN(C)C(=O)c1ccc2c(c1)NC(C)(CCCCc1ccccc1)CO2 (stereo not drawn)	none
COC[C@@H]1CCCN1Cc1cn(-c2ccccc2)nc1-c1ccc(OC)cc1F	none
O=C(c1nc(-c2cc(Cl)cc(Cl)c2)c2ccccn12)N1CCN(c2ncccn2)CC1	none
CCOC(=O)C1CCN(C(=O)CSc2nnc(-c3ccc(C)cc3)n2N)CC1	none (no result: SNCA expr inh, HEK293 viab, IP6K1 inhibitor)
CC(=O)c1ccc(NC(=O)CN2CCN(c3nc(-c4ccco4)c4c(c3C#N)CCC4)CC2)cc1	none (no result: SNCA expr inh, HEK293 viab, IP6K1 inhibitor)
O=C(c1nc(-c2ccc(Cl)cc2)c2cnccn12)N1CCOCC1	KDM5B inh 32µM
O=C(C1CCN(S(=O)(=O)N2CCOCC2)CC1)N1CCc2nc3cc[nH]n3c(=O)c2C1	KDM5B inh 32µM
Cc1ccc(CN(C)C(=O)Cn2cnc3c2c(=O)n(C)c(=O)n3C)c(C)c1	none (no result: SNCA expr inh, HEK293 viab, IP6K1 inhibitor)
